Twelve compounds from PubChem BioAssay (EPA / NIEHS) can be followed below.

Where “and” joins values, the source holds several entries; their conditions need not be identical. Identical values can stand only once. Records with an inconclusive call do not appear. Where a structure was tested more than once in an assay, its records may differ in their call. Calls of active or inactive are those of the source. How the source made its calls, unless noted: active means hit-call score of the fitted dose curve at least 0.9, where 1 is the maximum; inconclusive means response in the unintended direction; inactive means score below 0.9.

As usually defined, the AC50 is the midpoint of the concentration-response curve, whichever way the signal moves.

The target of experiment [1] is Estrogen receptor beta (Homo sapiens) (UniProt Q92731). Description: OT_ER_ERbERb_1440: Odyssey Thera (OT) 24-hour HEK293T Protein-Complementation Assay for Estrogen Receptor-beta/-beta Homodimer (AID 2283380).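 Further: fluorescence gain from ER beta LBD homodimer complementation read by laser scanning cytometry; scored as signal increase over DMSO baseline for both agonists and antagonists.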 The gist of the method:
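HEK293T cells stably expressing human ER-beta LBD (aa 310-547) PCA homodimer pair, dosed 24 h; formaldehyde-fixed, Draq5-stained. Readout: increase in nuclear (agonist) or nuclear plus cytoplasmic (antagonist) fluorescence intensity versus DMSO, gain-of-signal fitting.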

Experiment [2] deals with Retinoic acid receptor RXR-alpha (Homo sapiens) (UniProt P19793). Description: OT_NURR1_NURR1RXRa_0480: Odyssey Thera (OT) 8-hour HEK293T Protein Complementation Assay for Nurr1/retinoid X receptor (RXR) (AID 2283385). The gist of the method: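 Interaction of bait and prey reconstitutes a functional reporter, whose fluorescence was measured in HEK293T cells dosed with compound for 8 hours. Signal gain relative to DMSO defined the single endpoint.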
Sequence of Retinoic acid receptor RXR-alpha (Homo sapiens) (P19793 whole entry, looked up): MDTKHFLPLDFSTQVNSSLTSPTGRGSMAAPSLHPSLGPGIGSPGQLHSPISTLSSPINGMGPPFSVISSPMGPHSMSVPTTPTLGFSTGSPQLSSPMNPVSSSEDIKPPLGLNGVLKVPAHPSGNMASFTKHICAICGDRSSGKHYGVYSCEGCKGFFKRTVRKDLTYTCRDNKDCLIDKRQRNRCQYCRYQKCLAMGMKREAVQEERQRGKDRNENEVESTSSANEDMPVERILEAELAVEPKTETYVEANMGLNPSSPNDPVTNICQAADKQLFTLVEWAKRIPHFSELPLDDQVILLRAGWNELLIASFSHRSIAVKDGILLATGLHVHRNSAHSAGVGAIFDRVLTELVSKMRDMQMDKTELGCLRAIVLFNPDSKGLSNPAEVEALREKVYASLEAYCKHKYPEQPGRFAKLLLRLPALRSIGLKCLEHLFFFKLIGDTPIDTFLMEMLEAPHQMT

The target is the same in experiment [3]. In words: OT_NURR1_NURR1RXRa_1440: Odyssey Thera (OT) 24-hour HEK293T Protein Complementation Assay for Nurr1/retinoid X receptor (RXR) (AID 2283386). The gist of the method: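 Steps: fragment-tagged Nurr1 and RXRα expressed in HEK293T; compounds added; after 24 h, complemented reporter quantified by fluorescence intensity; signal increase over DMSO fitted as the single endpoint.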

The target of experiment [4] is Peroxisome proliferator-activated receptor gamma (Homo sapiens) (UniProt P37231). In words: OT_PPARg_PPARgSRC1_0480: Odyssey Thera (OT) 8-hour Protein-Complementation Assay for Peroxisome Proliferator-activated Receptor Gamma / SRC-1 Co-activator (AID 2283387). The gist of the method: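 Read-out: 488 nm N/C fluorescence ratio from complemented Venus YFP fragments, ≥350 cells per image, gain-of-signal fitted against DMSO baseline. Fusions of PPARg/SRC-1 with IFP1/IFP2 expressed transiently in HEK293T; compounds applied 8 h.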
Sequence of Peroxisome proliferator-activated receptor gamma (Homo sapiens) (P37231 whole entry, looked up, the tested form may be a part): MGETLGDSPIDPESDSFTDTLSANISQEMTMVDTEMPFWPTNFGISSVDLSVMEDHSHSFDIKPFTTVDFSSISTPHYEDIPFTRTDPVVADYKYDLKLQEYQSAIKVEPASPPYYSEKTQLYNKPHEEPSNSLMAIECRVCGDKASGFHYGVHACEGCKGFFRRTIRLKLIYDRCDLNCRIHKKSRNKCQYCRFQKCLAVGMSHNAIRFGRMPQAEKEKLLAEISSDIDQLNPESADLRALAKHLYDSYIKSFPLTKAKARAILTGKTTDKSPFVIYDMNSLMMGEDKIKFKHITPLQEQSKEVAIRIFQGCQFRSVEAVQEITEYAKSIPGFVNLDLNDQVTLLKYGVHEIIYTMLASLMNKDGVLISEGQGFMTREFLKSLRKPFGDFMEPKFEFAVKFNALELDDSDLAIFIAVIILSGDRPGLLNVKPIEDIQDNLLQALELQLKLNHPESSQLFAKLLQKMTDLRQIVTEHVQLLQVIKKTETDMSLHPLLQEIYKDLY

Experiment [5] shares this target. Description: OT_PPARg_PPARgSRC1_1440: Odyssey Thera (OT) 24-hour Protein-Complementation Assay for Peroxisome Proliferator-activated Receptor Gamma/ SRC-1 Co-activator (AID 2283388). The gist of the method:
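HEK293T transiently transfected with PPARg/SRC-1 split-Venus YFP fusions 48 h before dosing, then treated 24 h at 37C. Fixed cells imaged; nuclear/cytoplasmic 488 nm fluorescence ratio, gain of signal versus DMSO.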

Experiment [6] is described as follows: CEETOX_H295R_11DCORT: CeeTox H295R High-throughput Steroidogenesis Assay for 11-Deoxycortisol (11DCORT) (AID 2283432; active means hit-call score of the fitted dose curve at least 0.9, where 1 is the maximum; inactive means score below 0.9;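 on AC50: human adrenal H295R cells prestimulated with 10 µM forskolin for 48 h; 11-deoxycortisol secreted into the medium measured by LC-MS/MS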). The note with it: actives raise or lower the signal. The gist of the method: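 H295R cells; 10 uM forskolin prestim 48 h; compound in 0.1% DMSO 48 h; media extracted with MTBE; 11-deoxycortisol by LC-MS/MS, 7-point standard curve; gain/loss vs DMSO baseline; viability by MTT in same wells.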

Experiment [7] in a line: CEETOX_H295R_OHPREG: CeeTox H295R High-throughput Steroidogenesis Assay for OH-Pregnenolone (OHPREG) (AID 2283434; active means hit-call score of the fitted dose curve at least 0.9, where 1 is the maximum; inactive means score below 0.9). The note with it: actives raise or lower the signal. The gist of the method:
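Readout: HPLC-MS/MS of 17alpha-hydroxypregnenolone in medium after 48 h chemical exposure of H295R cells pretreated with forskolin. Values fitted bidirectionally relative to DMSO; chemicals reducing viability to 20–70% were retested after 10-fold dilution.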

The nature of experiment [8]: CEETOX_H295R_OHPROG: CeeTox H295R High-throughput Steroidogenesis Assay for OH-Progesterone (OHPROG) (AID 2283435; active means hit-call score of the fitted dose curve at least 0.9, where 1 is the maximum; inactive means score below 0.9;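 on AC50: human adrenal H295R cells primed 48 h with 10 µM forskolin; 17alpha-hydroxyprogesterone secreted into medium measured by HPLC-MS/MS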). The note with it: actives raise or lower the signal. The gist of the method: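 Steps: seed H295R cells and adhere overnight; stimulate with 10 uM forskolin for 48 h; replace with chemical-containing medium (0.1% DMSO) for 48 h; extract medium with MTBE; quantify 17alpha-hydroxyprogesterone by reverse-phase C18 HPLC-MS/MS against a 7-point curve.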

Experiment [9] in a line: CEETOX_H295R_CORTIC: CeeTox H295R High-throughput Steroidogenesis Assay for Corticosterone (CORTIC) (AID 2283437; active means hit-call score of the fitted dose curve at least 0.9, where 1 is the maximum; inactive means score below 0.9;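 further: corticosterone secreted into medium quantified by mass spectrometry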). Conditions: actives raise or lower the signal. The gist of the method:
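Steps: seed H295R, adhere overnight; 10 uM forskolin 48 h; replace with chemical (0.1% DMSO) 48 h; extract medium with MTBE; quantify corticosterone by HPLC-MS/MS; score bidirectionally vs DMSO.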

Experiment [10] in a line: CEETOX_H295R_CORTISOL: CeeTox H295R High-throughput Steroidogenesis Assay for Cortisol (AID 2283438; active means hit-call score of the fitted dose curve at least 0.9, where 1 is the maximum; inactive means score below 0.9;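 further: cortisol secreted into medium quantified by LC-MS/MS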). Conditions: actives raise or lower the signal. The gist of the method:
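Cortisol synthesis by H295R cells is measured 48 h after chemical dosing, following a 48 h stimulation with 10 uM forskolin. Hormone is extracted and quantified by HPLC-MS/MS, and activity is fitted bidirectionally against the DMSO control.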

Experiment [11] can be described thus: CEETOX_H295R_DOC: CeeTox H295R High-throughput Steroidogenesis Assay for DOC (AID 2283439; active means hit-call score of the fitted dose curve at least 0.9, where 1 is the maximum; inactive means score below 0.9). The note with it: actives raise or lower the signal. The gist of the method:
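Steps: seed H295R, adhere overnight; 10 uM forskolin 48 h; replace with chemical medium (0.1% DMSO) 48 h; collect medium, MTBE extraction, HPLC-MS/MS for DOC. Viability then checked by MTT; cytotoxic chemicals diluted until viability ≥70%.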

Experiment [12] deals with Estrogen receptor (Homo sapiens) (UniProt P03372). Description: OT_ERa_GFPERaERE_0480: Odyssey Thera (OT) 8-hour HeLa Transcription Induction Assay for Estrogen Receptor (AID 2283381; active means hit-call score of the fitted dose curve at least 0.9, where 1 is the maximum; inactive means score below 0.9). The gist of the method:
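Human cervical HeLa cells were treated for 8 hours, after which ERE-driven GFP induction was measured by fluorescence microscopy; increases over DMSO baseline defined activity.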

Experiment [13] shares this target. In words: OT_ERa_GFPERaERE_0120: Odyssey Thera (OT) 2-hour HeLa Transcription Induction Assay for Estrogen Receptor (AID 2283382). The gist of the method:
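Cells (human cervical HeLa) receive compound, incubate 2 hours, then are imaged for fluorescent reporter induction. Images are quantified by high content analysis, and activity is fitted as gain of signal against DMSO.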

A short description of experiment [14]: CEETOX_H295R_ANDR: CeeTox H295R High-throughput Steroidogenesis Assay for Androstenedione (ANDR) (AID 2283436; active means hit-call score of the fitted dose curve at least 0.9, where 1 is the maximum; inactive means score below 0.9;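 further: human H295R adrenal cells exposed for 48 h with androstenedione measured in medium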). The note with it: actives raise or lower the signal. The gist of the method: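 Steroidogenesis in H295R adrenal cells after 48 h dosing; androstenedione quantified by LC-MS/MS, with DMSO as negative control and baseline for bidirectional curve fitting.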

In experiment [15] the target is Bile acid receptor (Homo sapiens) (UniProt Q96RI1). Description: OT_FXR_FXRSRC1_0480: Odyssey Thera (OT) 8-hour HEK293T Protein-Complementation Assay for Farnesoid X receptor/SRC-1 Co-activator (AID 2283383). The gist of the method:
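PCA, HEK293T, 8 h compound exposure; FXR–SRC-1 binding reconstitutes split reporter; fluorescence intensity; positive-direction fit vs DMSO.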

For experiment [16] the target is unchanged. Description: OT_FXR_FXRSRC1_1440: Odyssey Thera (OT) 24-hour HEK293T Protein-Complementation Assay for Farnesoid X receptor/SRC-1 Co-activator (AID 2283384). The gist of the method:
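Measures ligand-driven FXR–SRC-1 co-activator recruitment in HEK293T via fragment complementation, fluorescence intensity at 24 h. DMSO served as negative control and baseline for gain-of-signal fitting.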

Sequence of Bile acid receptor (Homo sapiens) (Q96RI1 whole entry, looked up): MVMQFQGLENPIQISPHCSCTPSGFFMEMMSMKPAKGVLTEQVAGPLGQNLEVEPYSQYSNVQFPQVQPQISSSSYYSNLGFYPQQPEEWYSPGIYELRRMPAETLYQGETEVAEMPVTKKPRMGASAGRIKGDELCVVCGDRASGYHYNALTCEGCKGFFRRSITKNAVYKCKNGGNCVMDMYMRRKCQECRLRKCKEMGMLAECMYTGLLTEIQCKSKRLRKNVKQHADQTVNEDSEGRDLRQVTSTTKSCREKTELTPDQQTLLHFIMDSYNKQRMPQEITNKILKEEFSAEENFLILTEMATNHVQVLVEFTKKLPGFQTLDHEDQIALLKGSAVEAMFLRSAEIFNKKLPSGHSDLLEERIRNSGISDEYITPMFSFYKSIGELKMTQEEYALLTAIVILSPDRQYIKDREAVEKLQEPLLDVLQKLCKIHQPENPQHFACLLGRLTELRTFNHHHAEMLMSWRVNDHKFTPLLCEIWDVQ
Sequence of Estrogen receptor (Homo sapiens) (P03372 whole entry, looked up): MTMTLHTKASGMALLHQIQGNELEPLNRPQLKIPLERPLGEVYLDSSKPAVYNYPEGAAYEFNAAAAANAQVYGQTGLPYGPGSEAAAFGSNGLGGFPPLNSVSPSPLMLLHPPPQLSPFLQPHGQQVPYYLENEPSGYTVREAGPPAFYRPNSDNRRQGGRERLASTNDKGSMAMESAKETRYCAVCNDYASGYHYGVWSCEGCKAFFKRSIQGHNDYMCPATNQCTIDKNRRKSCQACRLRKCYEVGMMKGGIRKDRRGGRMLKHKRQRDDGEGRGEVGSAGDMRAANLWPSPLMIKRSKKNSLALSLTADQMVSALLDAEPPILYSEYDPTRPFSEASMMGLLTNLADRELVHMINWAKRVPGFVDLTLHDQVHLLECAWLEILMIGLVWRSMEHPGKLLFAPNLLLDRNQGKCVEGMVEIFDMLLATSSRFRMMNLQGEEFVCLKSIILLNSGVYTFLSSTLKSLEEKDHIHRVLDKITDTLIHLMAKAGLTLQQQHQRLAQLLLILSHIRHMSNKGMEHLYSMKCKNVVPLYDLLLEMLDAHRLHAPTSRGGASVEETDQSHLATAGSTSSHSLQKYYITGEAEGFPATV
Sequence of Estrogen receptor beta (Homo sapiens) (Q92731 whole entry, looked up, the tested form may be a part): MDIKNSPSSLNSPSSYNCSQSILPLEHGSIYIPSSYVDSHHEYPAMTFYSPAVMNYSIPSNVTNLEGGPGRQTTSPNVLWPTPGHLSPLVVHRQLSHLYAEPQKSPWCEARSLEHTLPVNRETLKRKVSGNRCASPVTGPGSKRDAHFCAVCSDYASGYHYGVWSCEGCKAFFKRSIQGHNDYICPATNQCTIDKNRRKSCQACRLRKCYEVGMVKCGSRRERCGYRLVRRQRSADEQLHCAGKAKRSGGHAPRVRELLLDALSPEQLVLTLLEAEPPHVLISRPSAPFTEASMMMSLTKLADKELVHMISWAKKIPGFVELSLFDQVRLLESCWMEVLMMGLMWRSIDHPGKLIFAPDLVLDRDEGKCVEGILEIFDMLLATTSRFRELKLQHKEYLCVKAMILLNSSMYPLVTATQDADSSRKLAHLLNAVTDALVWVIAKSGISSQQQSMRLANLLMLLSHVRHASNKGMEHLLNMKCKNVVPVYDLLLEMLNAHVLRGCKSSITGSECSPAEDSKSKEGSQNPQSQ

As to `C=CCOC(Cn1ccnc1)c1ccc(Cl)cc1Cl` (stereo unspecified), the AC50 was 60.6 µM (active) in [1]; 58.3 µM (active) and 85.7 µM (active) in [2]; 78.5 µM (active) and 79 µM (active) in [3]; 0.775 µM (active) in experiment [6]; 0.142 µM (active) in experiment [8]; 0.159 µM (active) in experiment [10]. Besides, the result in experiment [4], in [5], in experiment [7], in [9] and in experiment [11] was inactive.
With `CCCCC(CC)COC(=O)c1ccccc1C(=O)O` (stereo unspecified), the call in experiment [1], in experiment [2] and in experiment [3] was inactive.
As to `CCCN(CCC)C(=O)SCC`, the compound was classed as inactive in experiment [1], in [12], in [13], in [2], in experiment [3] and in experiment [4]. The outcome in experiment [5], in experiment [6], in experiment [7], in experiment [8], in experiment [14] and in experiment [9] was inactive. The call in experiment [10] and in [11] was inactive.
As for `CCCCCOC(=O)COc1cc(N2C(=O)C3=C(CCCC3)C2=O)c(F)cc1Cl`, the compound was classed as inactive in experiment [1], in [12], in [13], in [2], in [3] and in experiment [4]. For the same compound, the call in experiment [5], in experiment [6], in experiment [7], in experiment [8], in experiment [9] and in experiment [10] was inactive. Besides, the compound was called inactive in experiment [11].
As for `S=C([S-])NCCNC(=S)[S-].[Mn+2]`, the result in experiment [1], in experiment [2], in [3], in [4], in experiment [5] and in experiment [6] was inactive. Further, the result in [7], in experiment [8], in [9], in [10] and in experiment [11] was inactive. Also, in [3], the AC50 was 69.5 µM (active).
As for `CCCCOC(=O)[C@@H](C)Oc1ccc(Oc2ccc(C(F)(F)F)cn2)cc1`, the compound was called inactive in experiment [1], in experiment [12], in [16], in experiment [2], in experiment [3] and in experiment [4]. Further, the compound was called inactive in [5], in [6], in [7], in experiment [8], in experiment [9] and in experiment [10]. The call in experiment [11] was inactive. The AC50 is 46.5 µM (active) in experiment [13] and 58.9 µM (active) in experiment [15].
With `c1ccc2[nH]c(-c3cscn3)nc2c1`, the outcome in experiment [1], in experiment [12], in experiment [13], in [15], in experiment [16] and in experiment [4] was inactive. Also, the compound was called inactive in experiment [5], in experiment [6], in experiment [7], in [8], in experiment [14] and in experiment [9]. In addition, the outcome in experiment [10] and in experiment [11] was inactive.
In the case of `CCOC(=O)COc1cc(-n2ncc(C(F)(F)F)c(C)c2=O)c(F)cc1Cl`, the compound was classed as inactive in experiment [1], in experiment [12], in experiment [13], in [2], in experiment [3] and in [4]. Also, the result in [5] was inactive.
Regarding `CCCOC(=O)NCCCN(C)C`, the compound was called inactive in [2], in experiment [3], in experiment [4] and in experiment [5].
Regarding `COC(=O)c1ccc(I)cc1S(=O)(=O)NC(=O)Nc1nc(C)nc(OC)n1`, the call in experiment [1], in experiment [3], in experiment [4] and in experiment [5] was inactive.
With `COC(=O)CSc1cc(N=c2sc(=O)n3n2CCCC3)c(F)cc1Cl`, the call in experiment [1], in [15], in experiment [2], in [3], in [4] and in experiment [5] was inactive.
On to `O=C(O)C1(C(=O)Nc2ccc(Cl)cc2Cl)CC1`, for which the result in experiment [1], in [12], in experiment [13], in [15], in experiment [16] and in [4] was inactive. In addition, in experiment [5], the compound was classed as inactive. The concentration at half-maximal activity (AC50) in experiment [3] was 50 µM (active).
